According to PubChem BioAssay (NCI):
This is part of a sample that, as a whole, favours compounds with a hit. Of some 83,000 tested, about 20% had one in any assay.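 How to read the values: 0–100, growth inhibition (40 = 60% inhibited); 0, no net growth; -100 to 0, cell death (-40 = 40% of starting cells died; -100 = all dead).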 Unmarked numbers belong to inactive results. The source made the active and inactive calls.

system: PC-3 prostate; assay: NCI-60 one-dose screen, 48 h (100 = growth as untreated, 0 = no growth, -100 = all killed); conditions: 10 µM unless noted
Description: Growth inhibition of the PC-3 human tumor cell line is measured as a screen for anti-cancer activity. Cells are grown in 96 well plates and exposed to the test compound for 48 hours. Compounds are tested at a single concentration, which is 10^-5 M for most compounds. The reported endpoint is percent growth (GI% or GIPRCNT), where numbers from 0 - 100% represent growth inhibition, and numbers from -100% - 0 represent cell death. For example, a value of 40 represents 60% growth inhibition. A value of 0 means no net growth occurred over the course of the experiment. A value of -40 indicates 40% of cells at the beginning of the experiment died by the end of the experiment. A value of -100 means all cells are dead at the end of the experiment.
NCI-60 Human Tumor Cell Lines Screen was performed using the standard one-dose NCI protocol, which is described in more detail at https://dtp.cancer.gov/discovery_development/nci-60/default.htm.
Compounds with GIPRCNT values below 10 were considered active. Activity score was based on GIPRCNT using the following formula: […]
Score is 0 for GIPRCNT values of 100 or above, 50 for GIPRCNT values of 0, and 100 for GIPRCNT values of -100.

Row | Compound | growth
1 | O=C(CN1CCN(c2ccc(Cl)cc2)CC1)N1CCN(c2nnc(-c3ccc(Cl)cc3)c(-c3ccc(Cl)cc3)n2)CC1 | 30.5%
2 | CN1C(=O)C(C2=NN(C=O)C(c3ccc(F)cc3)C2)C(=O)N(C)C1=O (stereo not given) | 78.7%
3 | N#Cc1c(-c2ccccc2)cc(-c2ccccc2)n(CC(=O)O)c1=O | 70.4%
4 | CC(=O)Nc1ccc(C(=O)COc2cccc(/C=C3\CCc4ccccc4C3=O)c2)cc1 | 76.1%
5 | Cc1[nH]ccc2cc3nc4ccccc4c3cc12 | 33.4%
6 | O=C(Nc1nc2c(C(F)(F)F)cccc2s1)c1cc(Cl)ccc1O | 3.52% (active)
7 | Nc1nc2c(c(=O)[nH]1)C1(C(=O)Nc3ccccc31)c1c(nc(N)[nH]c1=O)N2 | 103%
8 | O=c1[nH]cc(Nc2cc(Cl)c3nonc3c2[N+](=O)[O-])c(=O)[nH]1 | 92.9%
9 | O=C1C=CC(=O)N1c1ccccc1N1C(=O)C=CC1=O | 97.5%
10 | CCN(CC)c1ccc(C(=C2C=CC(=[N+](CC)Cc3cccc(S(=O)(=O)O)c3)C=C2)c2ccc(N(CC)Cc3cccc(S(=O)(=O)O)c3)cc2)cc1 | -3.18% (active)
11 | [N-]=[N+]=NCc1cccc(/C(O)=C/C(=O)C(=O)O)c1 | 97.3%
12 | COc1ccc(C(=O)COc2cccc(/C=C3\COc4ccc5ccccc5c4C3=O)c2)cc1 | 48.2%
13 | CCCn1c(N)c(C(=O)CNc2ccc(I)cc2)c(=O)[nH]c1=O | 60.9%
14 | O=C(Nc1ccc2c(c1)C(=O)c1ccccc1-2)c1ccccc1 | 92.9%
15 | CC(C)CC1NC(=O)C(CCCN)NC(=O)C(C(C)C)NC(=O)C2CCCN2C(=O)C(Cc2ccccc2)NC(=O)C(CC(C)C)NC(=O)C(CCCN)NC(=O)C(C(C)C)NC(=O)C2CCCN2C(=O)C(Cc2ccccc2)NC1=O (stereo not given) | -49.2% (active)
16 | CCCCOP(=O)(OCCCC)C(C(=O)OCC)C(CC(=O)OCC)C(=O)OCC (stereo not given) | 88.6%
17 | Cc1c2oc3c(C)ccc(C(=O)OC(C)C4NC(=O)C(C(C)C)N(C)C(=O)CN(C)C(=O)C5CCCN5C(=O)C(C(C)C)NC4=O)c3nc-2c(C(=O)OC(C)C2NC(=O)C(C(C)C)N(C)C(=O)CN(C)C(=O)C3CCCN3C(=O)C(C(C)C)NC2=O)c(N)c1=O (stereo not given) | 10.4%
18 | Nc1ccccc1-c1ccn[nH]1 | 79.1%
19 | COc1cc2c(cc1OC)C(=O)/C(=C/c1cccc(OCC(=O)c3ccccc3)c1)C2 | 62%
20 | COc1ccc(OC)c(CCn2cncc2-c2c[nH]c3cc(Br)ccc23)c1 | 34.5%

Row | Compound | growth
21 | CC(=O)OC1Oc2cc(C)c(C)cc2-c2oc(=O)c(-c3ccccc3)cc21 (stereo not given) | -11.4% (active)
22 | C[C@H]1O[C@@H](O[C@H]2[C@@H](O)C[C@H](O[C@H]3[C@@H](O)C[C@H](O[C@H]4CC[C@]5(C)C6C[C@@H](O)[C@]7(C)[C@@H](C8=CC(=O)OC8)CC[C@]7(O)C6CC[C@@H]5C4)O[C@@H]3C)O[C@@H]2C)C[C@H](O)[C@@H]1O (stereo not given in full) | -21.3% (active)
23 | CC(=O)OCC(=O)[C@@]1(O)CC[C@H]2[C@@H]3CCC4=CC(=O)CC[C@]4(C)[C@@]3(F)[C@@H](O)C[C@@]21C | 93.7%
24 | COc1cccc(C=Nc2cc(C(C)C)c(O)cc2C)c1O | 92.8%
25 | CC1CN(C2CCCCC2)C(=O)NC1=O (stereo not given) | 94%
26 | CCCCCCCSc1ncnc2[nH]ncc12 | 78.8%
27 | C[C@H]1O[C@@H](O[C@H]2[C@@H](O)C[C@H](O[C@H]3[C@@H](O)C[C@H](O[C@H]4CC[C@]5(C)C6CC[C@]7(C)[C@@H](C8=CC(=O)OC8)CC[C@]7(O)C6CC[C@@H]5C4)O[C@@H]3C)O[C@@H]2C)C[C@H](O)[C@@H]1O (stereo not given in full) | -24.1% (active)
28 | NC(=NCCCCCCN=C(N)/N=C(\N)Nc1ccc(Cl)cc1)/N=C(\N)Nc1ccc(Cl)cc1 | 20.7%
29 | O=C(N/N=C/c1ccc(Cl)cc1Cl)c1ccccc1Nc1cccc(C(F)(F)F)c1 | 60.5%
30 | C/C(=C\CCc1ccoc1)CC/C=C(\C)CCCN1CCSCC1 | 84.3%
31 | NC(=N\N=C/Cc1ccccc1)/C(N)=N\N=C\Cc1ccccc1 | 101%
32 | COc1ccc2c(c1)C(=Nc1cc(OC)c(OC)c(OC)c1)C(=O)N2 | 77.5%
33 | CC[C@H]1CN2CCc3cc(OC)c(OC)cc3C2C[C@@H]1CC1NCCc2cc(OC)c(OC)cc21 (stereo not given in full) | -12% (active)
34 | COc1ccc(CCN2C(=O)CCC3=C2CCCC3=O)cc1OC | 96.6%
35 | O=Nc1c2cccnc2n2nnc3ccc(Cl)cc3c12 | -26.9% (active)
36 | CCSc1ncc(Br)c(Sc2nc(N)nc3nc[nH]c23)n1 | 80.1%
37 | C/C=C(/C(=C/C)c1ccc(O)cc1)c1ccc(O)cc1 | 46.2%
38 | O=C(COc1cccc(/C=C2\Oc3ccc4ccccc4c3C2=O)c1)c1ccc([N+](=O)[O-])cc1 | 75.6%
39 | O=C(NCCCl)NCCN1c2nc3ccccc3cc2Sc2cc3ccccc3nc21 | 25.3%
40 | CC(C)=CCCC(C)c1ccc(C)c2c1OCN(CC1CCNCC1)C2 (stereo not given) | 59.4%
